Test results as given in the supplement of paper PMC13392028.

Test system: PvIESI-1 RRM domain (Plasmodium vivax PVP01_0939900 aa 896-1203, GST fusion)
Assay: RBNS R-value (6-mer enrichment in protein-bound RNA vs input library) (ratio); higher = stronger binding preference; the methods of the paper give 50 / 100 / 500 nM protein instead
Summary of the method: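 RNA-recognition-motif regions of orthologous proteins from three Plasmodium species were expressed in E. coli as GST fusions and purified. They were incubated at room temperature with an in vitro transcribed library of random 40-mer RNA, then captured on glutathione magnetic agarose beads and washed three times. Bound RNA and input library were reverse transcribed and sequenced on a MiSeq, and 6-mers from one replicate were scored. The R-value is each motif's enrichment in bound RNA over input, computed with the Burge lab pipeline.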

Sequence	RBNS R-value (protein concentration: 250 nM)	RBNS R-value (protein concentration: 500 nM)	RBNS R-value (protein concentration: 1000 nM)
GAUUUG	2.81	2.87	2.62
AUUGAU	3.54	3.72	3.67
UGAUUU	4.88	5	4.69
CAUGAU	3.57	3.87	3.8
UUGAUC	1.91	2.12	2.1
UGAUUC	3.85	4.13	3.89
UUUGAU	3.94	4.25	3.98
GCCCGA	1.45	1.67	1.67
GAUGAA	2.73	2.89	2.83
GAUGUG	2.3	2.53	2.31
UGAUAG	3	3.35	3.29
CUGAUU	3.89	4.11	3.75
GAUUGA	2.27	2.42	2.29
UGAUGC	3.72	4.04	3.95
UGAUGA	5.51	5.62	5.25
GAUUUC	2.32	2.49	2.38
GCGAUG	1.97	2.19	2.01
GAUUGC	2.21	2.33	2.1
GAUGGG	2.02	2.1	2.01
UCUGAU	2.94	3.21	3.02
GAUGAC	2.47	2.67	2.51
UUGAUA	2.87	3.36	3.32
